Publication PMC7819943, “Rice protein-binding microarrays: a tool to detect cis-acting elements near promoter regions in rice”
Whole data set: some 35,000 sequences, median “fluorescence intensity (a.u.)” near 10,000, cut for the highest 2% near 52,000. Many of the other results were omitted from the sample, so the highest values are more common in it than they were.

target: T1, OsWOX13 (Oryza sativa, UniProt Q5QMM3 1-267); test: protein-binding microarray (RPBM); PBS, 2% BSA, 51.3 ng/ul salmon testes DNA, 50 uM zinc acetate, 200 nM TF, 25 C, 1 h; high values mean tight binding; conditions: protein: recombinant; tags: N-terminal polyhistidine and DsRed monomer fusion (pET32a); label: CyDye5-dUTP incorporated in the synthesized complementary strand; 3' TTTTT single-stranded linker to array surface; dsDNA, one strand shown
T1 sequence: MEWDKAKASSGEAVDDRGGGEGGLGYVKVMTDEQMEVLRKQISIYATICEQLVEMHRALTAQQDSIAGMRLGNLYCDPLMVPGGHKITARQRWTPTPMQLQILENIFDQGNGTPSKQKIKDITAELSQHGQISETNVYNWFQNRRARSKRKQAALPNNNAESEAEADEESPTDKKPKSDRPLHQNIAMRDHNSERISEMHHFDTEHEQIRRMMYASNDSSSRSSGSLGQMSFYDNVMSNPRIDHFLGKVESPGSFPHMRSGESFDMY
Outline: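 Binding signal is defined as the fluorescence intensity of each feature in arbitrary units, read on an Axon 4000B scanner. Transcription factors with N-terminal polyhistidine and DsRed fusions came from E. coli BL21-CodonPlus and were purified on Ni–NTA. They were incubated at 200 nM for 1 h at 25 °C on a custom Agilent array that had been made double-stranded with Cy5-dUTP, with 50 µM zinc acetate present, and the array was washed.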

Q: “GGGAGTAATTGAATATGCCTTTTGGGCTGCCATCTGCCCACGGAGTCACCTAGTGCAG” was tested. Which binding signal did it give?
A: Its binding signal is 26800 fluorescence intensity (a.u.).

Q: For “TTTCTTGATTTGGTTGGGATTGGTTGTTCTTGGGCTTATCCGGAGTCACCTAGTGCAG”, which binding signal is on record?
A: The binding signal was 24600 fluorescence intensity (a.u.).

Q: How did the binding signal turn out when “TGTCGTCAAAATTTGATGGAATTCACACGAATTTAGCAACCGGAGTCACCTAGTGCAG” was run?
A: The binding signal was 5150 fluorescence intensity (a.u.).

Q: How did the binding signal turn out when “AGTTATGTAATTGGATCATGAGTAGATATACATGTGTGCTCGGAGTCACCTAGTGCAG” was run?
A: Its binding signal is 29300 fluorescence intensity (a.u.).

Q: “AGCCTAATTAATCCGATATTAGTAAATGTTTACTGTAGCACGGAGTCACCTAGTGCAG” was tested. Which binding signal did it give?
A: The binding signal was 15000 fluorescence intensity (a.u.).

Q: Which binding signal does the source give for “TTGTGAAATGTTGATGAGGCTGATTGAGCGAGAAGCAGTGCGGAGTCACCTAGTGCAG” here?
A: The binding signal was 20000 fluorescence intensity (a.u.).

Q: Which binding signal does the source give for “GATTTAAACTGAAACGAACAGATTCTTTGTTCTTTGCATACGGAGTCACCTAGTGCAG” here?
A: The binding signal was 9800 fluorescence intensity (a.u.).

Q: With “ACTCAGTATACACTAATTAGCAATTATTACCGAAATTGTACGGAGTCACCTAGTGCAG” as the sequence, how does the binding signal read?
A: Its binding signal is 23400 fluorescence intensity (a.u.).

Q: With “TGCTGGATTGTATTGATGTGTGTGCTTACCTAGTATAAATCGGAGTCACCTAGTGCAG” as the sequence, how does the binding signal read?
A: Its binding signal is 3580 fluorescence intensity (a.u.).

Q: For “ACCAAATTAATTTATTAAACATAAAATTGAATATATTTTGCGGAGTCACCTAGTGCAG”, which binding signal is on record?
A: The binding signal was 46500 fluorescence intensity (a.u.).

Q: “GTTCATGCAATAACGTTAATTTGGGACTAGATTAGTATCCCGGAGTCACCTAGTGCAG” was tested. Which binding signal did it give?
A: Its binding signal is 7620 fluorescence intensity (a.u.).

Q: Which binding signal does the source give for “TGGTATTTAATTATTTGTTAGAGTCATCATTGGTCTATAACGGAGTCACCTAGTGCAG” here?
A: The binding signal was 8940 fluorescence intensity (a.u.).

Q: For “AAGTTTGATTAAAATTGGAACGATGTGATGGAAAAGTTAGCGGAGTCACCTAGTGCAG”, which binding signal is on record?
A: The binding signal was 17300 fluorescence intensity (a.u.).

Q: For “AGAGTTGTAATTAACCTTTTCAGGTTGTATTGACTGCAAGCGGAGTCACCTAGTGCAG”, which binding signal is on record?
A: The binding signal was 3760 fluorescence intensity (a.u.).

Q: How did the binding signal turn out when “TATTGATTGATTGGTTAGTACTACAGTACTGTAGGAGTGGCGGAGTCACCTAGTGCAG” was run?
A: Its binding signal is 64700 fluorescence intensity (a.u.).

Q: For “TCCACTCAATCTTCTGTTTCTATTTCCCCGTAATCGAAGCCGGAGTCACCTAGTGCAG”, which binding signal is on record?
A: The binding signal was 4630 fluorescence intensity (a.u.).

Q: For “ACGGTGTGATTAATTACGTCGCGATCATGTTGTGCTAATCCGGAGTCACCTAGTGCAG”, which binding signal is on record?
A: Its binding signal is 32500 fluorescence intensity (a.u.).

Q: How did the binding signal turn out when “CCCAGTCAATCTCCCCATCTCCTCGGCCTCGGCAATAGTACGGAGTCACCTAGTGCAG” was run?
A: The binding signal was 7200 fluorescence intensity (a.u.).

Q: With “AGATTAGATTTAGATTAGTCCTATGTGTCTCTTGCCGGGTCGGAGTCACCTAGTGCAG” as the sequence, how does the binding signal read?
A: Its binding signal is 19100 fluorescence intensity (a.u.).

Q: For “TGATGAGATTGATCCGATGATCTCCTCTTTAAATTTCTCGCGGAGTCACCTAGTGCAG”, which binding signal is on record?
A: Its binding signal is 19100 fluorescence intensity (a.u.).

Q: For “GACTTGATTTACAGATTTATTGACAGAGTTTTGCTAAGCTCGGAGTCACCTAGTGCAG”, which binding signal is on record?
A: The binding signal was 56600 fluorescence intensity (a.u.).

Q: For “ATAAGTTAATTTAAATAAATGGAGTAGAATATTATGATAGCGGAGTCACCTAGTGCAG”, which binding signal is on record?
A: The binding signal was 26300 fluorescence intensity (a.u.).

Q: With “GAATGGTCCAACAAGGAGACTGAGGAATGGTCAACACATTCGGAGTCACCTAGTGCAG” as the sequence, how does the binding signal read?
A: The binding signal was 59700 fluorescence intensity (a.u.).

Q: How did the binding signal turn out when “TTATGATTTCAAGGTTAATGCTGCAGTTTCAAACAAGTTACGGAGTCACCTAGTGCAG” was run?
A: The binding signal was 3480 fluorescence intensity (a.u.).

Q: Which binding signal does the source give for “CGGAATTAATCTGATTATGTGAGTGAATTGGCATTTTGAACGGAGTCACCTAGTGCAG” here?
A: The binding signal was 30700 fluorescence intensity (a.u.).

Q: Which binding signal does the source give for “ATTATATATTTAATAAAATTAATTTGGTGTTGTATATTTACGGAGTCACCTAGTGCAG” here?
A: Its binding signal is 8780 fluorescence intensity (a.u.).

Q: “GGCTAATAGTAGGTTGATTAGTCCTTATTGTGCTTGCCCTCGGAGTCACCTAGTGCAG” was tested. Which binding signal did it give?
A: Its binding signal is 28500 fluorescence intensity (a.u.).

Q: “TTACTAGATTTATCATTAAACATACTATCATAATATGCAACGGAGTCACCTAGTGCAG” was tested. Which binding signal did it give?
A: Its binding signal is 6040 fluorescence intensity (a.u.).

Q: With “GTAGATAATTAAATCGGATTAGCATTAGATAATCAAGCAACGGAGTCACCTAGTGCAG” as the sequence, how does the binding signal read?
A: Its binding signal is 37000 fluorescence intensity (a.u.).

Q: For “CCATTAATTATGTTGGACATAATTAAGAGAATTTGCTAAACGGAGTCACCTAGTGCAG”, which binding signal is on record?
A: Its binding signal is 52300 fluorescence intensity (a.u.).

Q: Which binding signal does the source give for “AGCTAAATCTGTGATTGCCGTTGCATCTAGCCACGTCGTCCGGAGTCACCTAGTGCAG” here?
A: Its binding signal is 14600 fluorescence intensity (a.u.).

Q: “GGTAAATATAATAAATTATTGATCTAACAACTTGAAATTACGGAGTCACCTAGTGCAG” was tested. Which binding signal did it give?
A: The binding signal was 3460 fluorescence intensity (a.u.).

Q: Which binding signal does the source give for “TATAATTGATCTTTGTAGTTATTTTGTTGCATACATAAGACGGAGTCACCTAGTGCAG” here?
A: The binding signal was 29100 fluorescence intensity (a.u.).

Q: For “CAAATTGGTGGGTGATTGCTAATTTATAACTGTTCGTATTCGGAGTCACCTAGTGCAG”, which binding signal is on record?
A: Its binding signal is 64100 fluorescence intensity (a.u.).

Q: “CAGCCCTTAATTGAATTTGGCCCAGCTAGTTCCCGGGCCCCGGAGTCACCTAGTGCAG” was tested. Which binding signal did it give?
A: The binding signal was 30600 fluorescence intensity (a.u.).

Q: “TCACATTGATATTAATTAATCTAGATAAATATATATATGTCGGAGTCACCTAGTGCAG” was tested. Which binding signal did it give?
A: The binding signal was 17200 fluorescence intensity (a.u.).

Q: For “GCTGACGTAGATAATCTTATGCTTTCAAATTTTACGATAGCGGAGTCACCTAGTGCAG”, which binding signal is on record?
A: Its binding signal is 5670 fluorescence intensity (a.u.).

Q: Which binding signal does the source give for “TAAAACTTAATTAATTATACGTTAATATTACCTCGTTTTGCGGAGTCACCTAGTGCAG” here?
A: Its binding signal is 53900 fluorescence intensity (a.u.).

Q: Which binding signal does the source give for “AATCAGCTCTAAATTTAAATTGTGGCTGATAAATACGAGTCGGAGTCACCTAGTGCAG” here?
A: Its binding signal is 4450 fluorescence intensity (a.u.).

Q: Which binding signal does the source give for “TATAATTGTTACTGTTAATTGAGGTGGGAAATACCAGGTGCGGAGTCACCTAGTGCAG” here?
A: The binding signal was 53500 fluorescence intensity (a.u.).

Q: How did the binding signal turn out when “GTCATAAATTGATCCATACATATCATAGTAAAGCGTGGGTCGGAGTCACCTAGTGCAG” was run?
A: The binding signal was 33400 fluorescence intensity (a.u.).

Q: How did the binding signal turn out when “TCGTGATGACAGTTTACTCTTTAAATGAGAGTAATTAACTCGGAGTCACCTAGTGCAG” was run?
A: Its binding signal is 17400 fluorescence intensity (a.u.).

Q: How did the binding signal turn out when “CTGTACTGATTGTTCACGGGTCGTTTCCGCACTATGGAACCGGAGTCACCTAGTGCAG” was run?
A: The binding signal was 27900 fluorescence intensity (a.u.).
